From PubChem BioAssay (NCATS) come the findings set out here.

Assay [1] concerns the target Aldehyde dehydrogenase, mitochondrial (Homo sapiens) (UniProt P05091). In words: qHTS for Inhibitors of the Aldehyde Dehydrogenase Family (ALDH2) Primary screen (AID 2061308). Note: nearly all actives have a fitted effect of over 55% in size. In general terms: Quantitative high-throughput screening tests each substance at several concentrations.
The target in assay [2] is Retinaldehyde dehydrogenase 3 (Homo sapiens) (UniProt P47895). In words: qHTS for Inhibitors of the Aldehyde Dehydrogenase Family (ALDH1A3) Primary screen (AID 2061315).

Records with an inconclusive call do not appear. Where a call stands in place of a potency, no number is given. The source made the active and inactive calls. Calls come from the whole dose curve; as a rule, active = well fitted curve in the direction sought with a large enough effect; inconclusive = small, poorly fitted or top-dose-only effect, or another doubt; inactive = no such curve, though single readings can be large; an effect the other way counts as inactive or inconclusive.

Consider `Cc1cc(F)ccc1S(=O)(=O)Nc1cnccc1C(=O)Nc1nc(-c2ccccc2)cs1`, for which the Potency result in assay [1] and in assay [2] was “inactive” throughout.

As to `O=C(Nc1ccc(Cl)c(C(F)(F)F)c1)Nc1cccc(-c2ccncc2)n1`, the Potency entry in assay [1] and in assay [2] was “inactive” throughout.

Consider `O=C(Nc1ccccn1)c1sc2ccccc2c1Cl`, for which the Potency entry in assay [1] and in assay [2] was “inactive” throughout.

For the molecule `Cc1ccc(NS(=O)(=O)c2ccc3c(c2)CCC(=O)N3C)cc1Cl`, the Potency entry in assay [1] and in assay [2] was “inactive” each time.

`COc1ccc(C2C3=C(N=CN(CCN4CCOCC4)C3N)Oc3ccccc32)cc1OC` (stereo unspecified): the Potency result in assay [1] and in assay [2] was “inactive” in each case.

As for `O=C1CCCC2=C1C1(CCCC1)N=C(Nc1nc3cc4ccccc4cc3o1)N2`, the Potency result in assay [1] and in assay [2] was “inactive” each time.

For `COc1ccc(NS(=O)(=O)c2ccccc2)cc1NS(=O)(=O)c1ccccc1`, the Potency entry in assay [1] and in assay [2] was “inactive” throughout.

As for `COc1ccc2[nH]c(=O)c3c(c2c1)OC(C)(C)C=C3`, the Potency result in assay [1] and in assay [2] was “inactive” in each case.

On to `Cc1ccnc(NC(=S)N2CC[C@@H](Nc3cccc(C(F)(F)F)c3)C2)c1`, for which the Potency entry in assay [1] and in assay [2] was “inactive” each time.

Consider `CC/C(=C(\c1ccc(O)cc1)c1ccc(OCCNC)cc1)c1ccccc1`, for which the Potency result in assay [1] and in assay [2] was “inactive” each time.

On to `Cc1cc(C)nc(NC(=S)N2CCN(c3nc4ccccc4o3)CC2)c1`, for which the Potency result in assay [1] and in assay [2] was “inactive” each time.

Regarding `CCOc1ccccc1OCCNC(C)Cc1ccc(OC)c(S(N)(=O)=O)c1` (stereo unspecified), the Potency entry in assay [1] and in assay [2] was “inactive” each time.

For the molecule `CC(C)(C)n1nc(Cc2cccc3ccccc23)c2c(N)ncnc21`, the Potency entry in assay [1] and in assay [2] was “inactive” throughout.

As to `O=C1CCCC2=C1C(c1[nH]ncc1Cl)N=C(Nc1cccnc1)N2` (stereo unspecified), the Potency result in assay [1] and in assay [2] was “inactive” in each case.

`Cc1ccc(S(=O)(=O)Nc2ccc(OC(F)(F)F)cc2C(=O)Nc2nc(-c3ccccc3)cs2)cc1`: the Potency entry in assay [1] and in assay [2] was “inactive” each time.

In the case of `O=C(NCCc1nc2ccccc2n1CCOc1ccc(Cl)cc1)C1CCCCC1`, the Potency entry in assay [1] and in assay [2] was “inactive” throughout.

With `Cc1cc(-c2nnc3n2CCCCC3)c(C)n1-c1ccccc1`, the Potency result in assay [1] and in assay [2] was “inactive” each time.

As to `CC(C)n1nc(Cc2cccc3ccccc23)c2c(N)ncnc21`, the Potency entry in assay [1] and in assay [2] was “inactive” each time.

Turning to `COc1ccc(N2C[C@]34C=C[C@H](O3)C(C(=O)O)C4C2=O)cc1` (stereo partly specified), the Potency result in assay [1] and in assay [2] was “inactive” in each case.

With `Cc1cc(C)nc(NC(=S)N2CCN(c3cccc([N+](=O)[O-])c3)CC2)c1`, the Potency result in assay [1] and in assay [2] was “inactive” throughout.

Consider `Cn1c(=O)c2c(nc(OC3CCN(C(=O)C4CC4)CC3)n2CCC(C)(C)C)n(C)c1=O`, for which the Potency entry in assay [1] and in assay [2] was “inactive” each time.

Take `Cc1cc(-c2ccccc2)nc2c(C(=O)Nc3ccc(Cl)c(Cl)c3)cnn12`: the Potency entry in assay [1] and in assay [2] was “inactive” throughout.

Regarding `Cc1cccc(NC(=O)c2cc(-c3ccc(C)c(C)c3)nc3ccccc23)c1`, the Potency result in assay [1] and in assay [2] was “inactive” in each case.

On to `N#Cc1cccc(S(=O)(=O)N2CCN(S(=O)(=O)c3ccc4c(c3)OCCO4)CC2)c1`, for which the Potency result in assay [1] and in assay [2] was “inactive” each time.

For `CCNC(=O)c1ccc(-c2ccc3ncnc(N4CCOCC4)c3c2)o1`, the Potency result in assay [1] and in assay [2] was “inactive” throughout.

For `N#Cc1nc(NCC(F)F)c2ncn(-c3cc(F)cc(F)c3)c2n1`, the Potency entry in assay [1] and in assay [2] was “inactive” in each case.

Consider `Cc1cc(C)cc(Cn2ncc3c4sc(C)cc4n(C)c3c2=O)c1`, for which the Potency entry in assay [1] and in assay [2] was “inactive” throughout.

As for `O=C(Nc1ccc(C(=O)Nc2nccs2)cc1)c1ccc2ccccc2c1`, the Potency result in assay [1] and in assay [2] was “inactive” throughout.

With `COc1cc(C(=O)NC(=S)Nc2cccc(NC(=O)c3ccccc3)c2)cc(OC)c1OC`, the Potency result in assay [1] and in assay [2] was “inactive” throughout.

`NC(=O)C1CCN(c2nc(-c3ccc4c(c3)OCCCO4)cs2)CC1`: the Potency result in assay [1] and in assay [2] was “inactive” in each case.

Regarding `Cc1cc(C)n2ncc(C(=O)Nc3cccc(C(F)(F)F)c3)c2n1`, the Potency result in assay [1] and in assay [2] was “inactive” in each case.

On to `O=C(Nc1ccc(Cl)c(S(=O)(=O)N2CCOCC2)c1)c1ccc(S(=O)(=O)N2CCCCC2)cc1`, for which the Potency entry in assay [1] and in assay [2] was “inactive” throughout.

In the case of `CC(C)c1ccccc1-c1nc(NCc2ccc(-c3cccnc3)cc2)c2ccsc2n1`, the Potency entry in assay [1] and in assay [2] was “inactive” throughout.

On to `c1nc(NCc2ccoc2)c2cc(-c3ccc4c(c3)OCO4)ccc2n1`, for which the Potency entry in assay [1] and in assay [2] was “inactive” in each case.

On to `COc1cc(O)c(C(CC(=O)N2CCC(C)CC2)c2ccc3c(c2)OCO3)c(OC)c1` (stereo unspecified), for which the Potency entry in assay [1] and in assay [2] was “inactive” throughout.

Take `Cc1ccc(C(=O)[C@H]2CC[C@@H](C(=O)Nc3ccc(S(=O)(=O)Nc4nccs4)cc3)C2)cc1C`: the Potency result in assay [1] and in assay [2] was “inactive” each time.

For `CCc1nn2c(=O)cc(NC3CNC3)nc2s1`, the Potency result in assay [1] and in assay [2] was “inactive” throughout.

On to `CCCCNC(=O)c1ccc2c(c1)ncn2-c1cccc(C)c1`, for which the Potency result in assay [1] and in assay [2] was “inactive” in each case.

Regarding `CC(C)c1ccc(NC(=O)c2cccs2)c(-c2nc3ccccc3[nH]c2=O)c1`, the Potency entry in assay [1] and in assay [2] was “inactive” each time.

Consider `FC(F)(F)c1ccccc1-c1nc(NCC#Cc2cccnc2)c2ccccc2n1`, for which the Potency result in assay [1] and in assay [2] was “inactive” throughout.

For `Cc1cn(-c2cc(F)cc(NC(=O)c3ccc(C)c(Nc4nccc(-c5cccnc5)n4)c3)c2)cn1`, the Potency result in assay [1] and in assay [2] was “inactive” throughout.

On to `C=C1C(=O)O[C@@H]2/C=C(\CO)CC/C=C(\CO)[C@H](OC(C)=O)C(OC(=O)C(C)CC)C12` (stereo partly specified), for which the Potency entry in assay [1] and in assay [2] was “inactive” each time.

For `COc1ccc(S(=O)(=O)Nc2ccc(C)c(C)c2)cc1`, the Potency entry in assay [1] and in assay [2] was “inactive” in each case.
